# Tests used:
# Test in all cases: DAPPL (digital affinity profiling via proximity ligation, sequencing); 10 mM Tris-HCl pH 7.5, 50 mM NaCl, 1 mM DTT, 4% glycerol, room temperature, 30 min; GST-TFs on glutathione beads, 16-mer random dsDNA library, 0.1% formaldehyde crosslink after washing; high values mean tight binding
# FLI1 = molecular target: T1, FLI1 (Homo sapiens, UniProt Q01543 1-452); conditions: protein: recombinant; tags: N-terminal GST; dsDNA, one strand shown
# T1 sequence: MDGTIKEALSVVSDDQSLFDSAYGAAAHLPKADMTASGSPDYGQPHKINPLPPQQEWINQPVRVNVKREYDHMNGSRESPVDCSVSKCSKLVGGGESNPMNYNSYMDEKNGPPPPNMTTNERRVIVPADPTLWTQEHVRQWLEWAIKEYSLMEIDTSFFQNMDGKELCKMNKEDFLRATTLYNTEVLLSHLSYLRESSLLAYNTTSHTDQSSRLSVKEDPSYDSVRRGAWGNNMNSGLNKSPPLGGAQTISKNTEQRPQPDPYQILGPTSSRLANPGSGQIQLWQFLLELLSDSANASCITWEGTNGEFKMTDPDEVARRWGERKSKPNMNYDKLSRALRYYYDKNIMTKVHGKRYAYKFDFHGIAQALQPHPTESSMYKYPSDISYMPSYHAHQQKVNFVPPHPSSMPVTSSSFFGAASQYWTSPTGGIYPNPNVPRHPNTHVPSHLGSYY
# Method in brief: (§1)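 Yeast served to express human transcription factors as GST fusions, which were then captured on glutathione beads and labelled with DNA barcodes. Pooled with a tag-only sample, they were incubated with 200 nmole of a 16-mer random double-stranded DNA library for 30 min at room temperature in Tris/NaCl/DTT/glycerol buffer, washed, crosslinked with 0.1% formaldehyde, ligated by proximity, amplified by PCR and sequenced. Dividing each hexamer's read frequency for a factor by its frequency for the tag-only sample gives the binding signal.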
# ELK1 = molecular target: T2, ELK1 (Homo sapiens, UniProt P19419 1-428); conditions: protein: recombinant; tags: N-terminal GST; dsDNA, one strand shown
# T2 sequence: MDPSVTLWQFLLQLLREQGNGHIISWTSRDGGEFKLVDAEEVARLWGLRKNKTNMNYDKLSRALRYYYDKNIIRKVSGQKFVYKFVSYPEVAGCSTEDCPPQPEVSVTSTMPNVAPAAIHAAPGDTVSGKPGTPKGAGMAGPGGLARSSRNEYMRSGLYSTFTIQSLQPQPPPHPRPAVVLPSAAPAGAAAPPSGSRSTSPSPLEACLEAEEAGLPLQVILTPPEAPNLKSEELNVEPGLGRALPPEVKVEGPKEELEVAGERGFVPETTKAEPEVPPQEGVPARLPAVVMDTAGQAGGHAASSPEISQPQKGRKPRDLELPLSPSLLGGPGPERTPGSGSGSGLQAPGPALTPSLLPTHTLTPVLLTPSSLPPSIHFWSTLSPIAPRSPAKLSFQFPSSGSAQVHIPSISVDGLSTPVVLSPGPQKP
# Method in brief: as §1
# GABPA = molecular target: T3, GABPA (Homo sapiens, UniProt Q06546 1-454); conditions: protein: recombinant; tags: N-terminal GST; dsDNA, one strand shown
# T3 sequence: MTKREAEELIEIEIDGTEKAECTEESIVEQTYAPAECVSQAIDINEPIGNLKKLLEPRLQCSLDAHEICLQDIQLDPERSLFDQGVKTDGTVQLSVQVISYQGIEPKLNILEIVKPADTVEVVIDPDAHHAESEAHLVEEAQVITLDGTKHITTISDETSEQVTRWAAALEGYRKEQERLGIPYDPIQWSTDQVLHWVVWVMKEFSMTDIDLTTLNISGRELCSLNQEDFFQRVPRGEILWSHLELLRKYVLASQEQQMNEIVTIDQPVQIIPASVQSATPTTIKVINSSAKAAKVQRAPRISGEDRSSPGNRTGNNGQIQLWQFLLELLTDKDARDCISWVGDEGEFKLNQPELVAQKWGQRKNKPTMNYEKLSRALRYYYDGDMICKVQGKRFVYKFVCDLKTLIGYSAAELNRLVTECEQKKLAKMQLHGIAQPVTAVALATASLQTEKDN
# Method in brief: as §1
# ERG = molecular target: T4, ERG (Homo sapiens, UniProt P11308 1-479); conditions: protein: recombinant; tags: N-terminal GST; dsDNA, one strand shown
# T4 sequence: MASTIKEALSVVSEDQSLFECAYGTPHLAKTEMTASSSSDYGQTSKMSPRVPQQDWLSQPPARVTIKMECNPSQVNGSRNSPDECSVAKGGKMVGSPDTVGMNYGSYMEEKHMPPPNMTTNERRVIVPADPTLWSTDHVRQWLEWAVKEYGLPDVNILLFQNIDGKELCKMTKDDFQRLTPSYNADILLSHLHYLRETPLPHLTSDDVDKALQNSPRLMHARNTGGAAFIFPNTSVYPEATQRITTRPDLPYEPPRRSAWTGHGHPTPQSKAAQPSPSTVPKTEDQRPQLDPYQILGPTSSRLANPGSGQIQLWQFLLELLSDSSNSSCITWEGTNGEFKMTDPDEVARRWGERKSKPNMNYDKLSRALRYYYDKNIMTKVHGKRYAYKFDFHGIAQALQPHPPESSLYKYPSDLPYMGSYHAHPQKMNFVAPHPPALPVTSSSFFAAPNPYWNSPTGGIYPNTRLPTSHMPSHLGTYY
# Method in brief: as §1
# ELF1 = ELF1 (Homo sapiens, UniProt P32519 1-619); conditions: protein: recombinant; tags: N-terminal GST; dsDNA, one strand shown
# Method in brief: as §1
# EHF = molecular target: T5, EHF (Homo sapiens, UniProt Q9NZC4 1-300); conditions: protein: recombinant; tags: N-terminal GST; dsDNA, one strand shown
# T5 sequence: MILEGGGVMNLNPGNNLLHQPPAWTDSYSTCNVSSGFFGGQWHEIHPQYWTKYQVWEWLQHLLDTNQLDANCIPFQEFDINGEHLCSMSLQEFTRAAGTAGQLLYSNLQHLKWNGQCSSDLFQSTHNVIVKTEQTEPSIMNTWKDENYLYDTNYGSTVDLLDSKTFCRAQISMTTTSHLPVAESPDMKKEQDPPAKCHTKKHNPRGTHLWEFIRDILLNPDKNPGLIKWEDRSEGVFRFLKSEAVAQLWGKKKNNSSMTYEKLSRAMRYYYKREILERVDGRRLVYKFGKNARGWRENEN
# Method in brief: as §1
# SPI1 = SPI1 (Homo sapiens, UniProt P17947 1-270); conditions: protein: recombinant; tags: N-terminal GST; dsDNA, one strand shown
# Method in brief: as §1
# SPIB = SPIB (Homo sapiens, UniProt Q01892 1-262); conditions: protein: recombinant; tags: N-terminal GST; dsDNA, one strand shown
# Method in brief: as §1
# ELK3 = molecular target: T6, ELK3 (Homo sapiens, UniProt P41970 1-407); conditions: protein: recombinant; tags: N-terminal GST; dsDNA, one strand shown
# T6 sequence: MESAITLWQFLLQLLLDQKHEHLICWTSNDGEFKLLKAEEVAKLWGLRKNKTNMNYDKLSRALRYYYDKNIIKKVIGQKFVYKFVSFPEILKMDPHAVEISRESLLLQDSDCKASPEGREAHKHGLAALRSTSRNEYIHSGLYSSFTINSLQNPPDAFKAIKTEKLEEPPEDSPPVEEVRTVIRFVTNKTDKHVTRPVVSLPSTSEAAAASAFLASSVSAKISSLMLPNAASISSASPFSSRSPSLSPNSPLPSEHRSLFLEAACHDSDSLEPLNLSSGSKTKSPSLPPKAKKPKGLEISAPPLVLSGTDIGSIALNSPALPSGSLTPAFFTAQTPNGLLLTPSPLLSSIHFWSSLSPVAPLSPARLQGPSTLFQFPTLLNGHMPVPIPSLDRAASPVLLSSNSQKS
# Method in brief: as §1
# FEV = molecular target: T7, FEV (Homo sapiens, UniProt Q99581 1-238); conditions: protein: recombinant; tags: N-terminal GST; dsDNA, one strand shown
# T7 sequence: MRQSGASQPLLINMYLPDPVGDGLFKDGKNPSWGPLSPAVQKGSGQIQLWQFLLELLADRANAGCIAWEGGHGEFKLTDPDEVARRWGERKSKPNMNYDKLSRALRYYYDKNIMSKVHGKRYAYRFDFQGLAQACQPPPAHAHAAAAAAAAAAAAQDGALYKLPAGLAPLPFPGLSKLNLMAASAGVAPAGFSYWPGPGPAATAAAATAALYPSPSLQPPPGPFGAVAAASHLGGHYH
# Method in brief: as §1
# ETV5 = ETV5 (Homo sapiens, UniProt P41161 1-510); conditions: protein: recombinant; tags: N-terminal GST; dsDNA, one strand shown
# Method in brief: as §1
# HSF1 = HSF1 (Homo sapiens, UniProt Q00613 1-529); conditions: protein: recombinant; tags: N-terminal GST; chain copies: 3; dsDNA, one strand shown
# Method in brief: as §1
# SPIC = molecular target: T8, SPIC (Homo sapiens, UniProt Q8N5J4 1-248); conditions: protein: recombinant; tags: N-terminal GST; dsDNA, one strand shown
# T8 sequence: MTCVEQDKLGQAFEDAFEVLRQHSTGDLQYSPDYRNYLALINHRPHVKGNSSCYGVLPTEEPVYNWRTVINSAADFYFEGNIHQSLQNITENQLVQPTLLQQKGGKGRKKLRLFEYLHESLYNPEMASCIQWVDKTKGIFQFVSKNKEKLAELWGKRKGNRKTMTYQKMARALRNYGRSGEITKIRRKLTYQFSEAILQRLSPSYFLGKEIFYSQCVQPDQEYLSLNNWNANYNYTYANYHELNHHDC
# Method in brief: as §1
# ELF4 = ELF4 (Homo sapiens, UniProt Q99607 1-663); conditions: protein: recombinant; tags: N-terminal GST; dsDNA, one strand shown
# Method in brief: as §1
# ELK4 = molecular target: T9, ELK4 (Homo sapiens, UniProt P28324-2 1-405); conditions: protein: recombinant; tags: N-terminal GST; dsDNA, one strand shown
# T9 sequence: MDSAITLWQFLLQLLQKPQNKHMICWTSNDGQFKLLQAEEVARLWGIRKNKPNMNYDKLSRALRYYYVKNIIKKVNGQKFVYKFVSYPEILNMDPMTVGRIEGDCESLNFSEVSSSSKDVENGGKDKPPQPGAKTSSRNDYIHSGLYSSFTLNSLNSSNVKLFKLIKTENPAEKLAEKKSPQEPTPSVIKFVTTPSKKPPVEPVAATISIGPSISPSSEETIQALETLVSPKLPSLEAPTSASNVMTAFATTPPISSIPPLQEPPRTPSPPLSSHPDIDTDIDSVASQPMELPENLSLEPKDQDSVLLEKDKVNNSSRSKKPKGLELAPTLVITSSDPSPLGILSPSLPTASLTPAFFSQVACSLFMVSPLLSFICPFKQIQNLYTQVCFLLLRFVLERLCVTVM
# Method in brief: as §1
# ELF3 = molecular target: T10, ELF3 (Homo sapiens, UniProt P78545 1-371); conditions: protein: recombinant; tags: N-terminal GST; dsDNA, one strand shown
# T10 sequence: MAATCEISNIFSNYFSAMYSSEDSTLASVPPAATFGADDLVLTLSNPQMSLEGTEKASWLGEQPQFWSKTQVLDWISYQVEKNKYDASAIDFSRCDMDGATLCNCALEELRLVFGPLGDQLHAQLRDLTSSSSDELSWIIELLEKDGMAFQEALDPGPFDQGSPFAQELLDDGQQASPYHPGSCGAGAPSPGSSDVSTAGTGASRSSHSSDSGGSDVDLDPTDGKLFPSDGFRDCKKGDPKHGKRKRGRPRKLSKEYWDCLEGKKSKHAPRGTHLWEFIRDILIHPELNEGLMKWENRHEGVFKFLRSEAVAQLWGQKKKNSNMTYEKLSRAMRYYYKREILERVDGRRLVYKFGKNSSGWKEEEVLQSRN
# Method in brief: as §1
# ETV1 = ETV1 (Homo sapiens, UniProt P50549 1-477); conditions: protein: recombinant; tags: N-terminal GST; dsDNA, one strand shown
# Method in brief: as §1
# Sequence of SPIB (Q01892 whole entry): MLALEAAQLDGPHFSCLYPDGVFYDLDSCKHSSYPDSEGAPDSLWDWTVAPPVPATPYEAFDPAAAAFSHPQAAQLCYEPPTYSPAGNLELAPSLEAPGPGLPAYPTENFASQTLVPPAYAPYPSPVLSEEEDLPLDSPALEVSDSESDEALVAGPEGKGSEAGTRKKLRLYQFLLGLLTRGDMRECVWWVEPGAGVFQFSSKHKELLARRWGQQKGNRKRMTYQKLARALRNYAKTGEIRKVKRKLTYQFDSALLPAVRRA
# Sequence of ELF1 (P32519 whole entry): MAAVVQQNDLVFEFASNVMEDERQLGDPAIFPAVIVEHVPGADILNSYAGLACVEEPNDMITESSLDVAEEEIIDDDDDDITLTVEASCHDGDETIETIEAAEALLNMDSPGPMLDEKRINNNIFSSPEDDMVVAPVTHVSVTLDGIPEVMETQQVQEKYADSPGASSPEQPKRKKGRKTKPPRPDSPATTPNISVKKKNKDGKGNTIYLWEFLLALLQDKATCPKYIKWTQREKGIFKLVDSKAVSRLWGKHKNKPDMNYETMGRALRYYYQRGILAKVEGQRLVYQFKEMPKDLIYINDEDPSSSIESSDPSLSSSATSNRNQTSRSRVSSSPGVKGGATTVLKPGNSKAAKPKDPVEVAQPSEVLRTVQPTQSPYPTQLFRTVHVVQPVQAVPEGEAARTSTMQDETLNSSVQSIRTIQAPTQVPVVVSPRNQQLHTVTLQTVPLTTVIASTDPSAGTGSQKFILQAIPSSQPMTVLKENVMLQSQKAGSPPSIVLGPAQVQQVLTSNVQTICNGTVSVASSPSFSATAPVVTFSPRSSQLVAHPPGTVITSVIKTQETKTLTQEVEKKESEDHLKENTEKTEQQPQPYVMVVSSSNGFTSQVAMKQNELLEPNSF
# Sequence of ETV1 (P50549 whole entry): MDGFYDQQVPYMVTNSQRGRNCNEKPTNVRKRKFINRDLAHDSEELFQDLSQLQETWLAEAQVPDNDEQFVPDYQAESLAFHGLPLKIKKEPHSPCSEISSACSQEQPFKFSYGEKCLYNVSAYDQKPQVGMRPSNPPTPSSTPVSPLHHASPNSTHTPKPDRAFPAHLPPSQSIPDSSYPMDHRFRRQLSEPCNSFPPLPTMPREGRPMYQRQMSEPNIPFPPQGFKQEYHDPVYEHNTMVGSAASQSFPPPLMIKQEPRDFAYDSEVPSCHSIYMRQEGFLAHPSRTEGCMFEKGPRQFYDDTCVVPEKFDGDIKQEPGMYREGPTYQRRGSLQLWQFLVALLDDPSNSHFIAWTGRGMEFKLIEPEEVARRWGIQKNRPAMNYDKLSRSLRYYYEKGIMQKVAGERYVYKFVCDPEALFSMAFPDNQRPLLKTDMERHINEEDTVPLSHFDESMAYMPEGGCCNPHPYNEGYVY
# Sequence of ETV5 (P41161 whole entry): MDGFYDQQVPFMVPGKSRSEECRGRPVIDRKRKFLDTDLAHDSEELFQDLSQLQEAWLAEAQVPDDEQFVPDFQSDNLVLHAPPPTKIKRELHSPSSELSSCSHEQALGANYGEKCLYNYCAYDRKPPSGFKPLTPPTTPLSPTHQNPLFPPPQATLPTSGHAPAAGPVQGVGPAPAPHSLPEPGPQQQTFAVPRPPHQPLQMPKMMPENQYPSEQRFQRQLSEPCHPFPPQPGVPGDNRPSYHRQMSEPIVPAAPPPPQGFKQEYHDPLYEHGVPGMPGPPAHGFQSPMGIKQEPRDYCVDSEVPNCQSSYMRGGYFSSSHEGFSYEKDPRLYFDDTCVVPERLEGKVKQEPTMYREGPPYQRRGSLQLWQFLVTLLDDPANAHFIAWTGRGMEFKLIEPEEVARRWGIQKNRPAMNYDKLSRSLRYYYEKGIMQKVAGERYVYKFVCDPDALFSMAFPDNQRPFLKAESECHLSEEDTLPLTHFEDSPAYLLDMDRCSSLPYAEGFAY
# Sequence of ELF4 (Q99607 whole entry): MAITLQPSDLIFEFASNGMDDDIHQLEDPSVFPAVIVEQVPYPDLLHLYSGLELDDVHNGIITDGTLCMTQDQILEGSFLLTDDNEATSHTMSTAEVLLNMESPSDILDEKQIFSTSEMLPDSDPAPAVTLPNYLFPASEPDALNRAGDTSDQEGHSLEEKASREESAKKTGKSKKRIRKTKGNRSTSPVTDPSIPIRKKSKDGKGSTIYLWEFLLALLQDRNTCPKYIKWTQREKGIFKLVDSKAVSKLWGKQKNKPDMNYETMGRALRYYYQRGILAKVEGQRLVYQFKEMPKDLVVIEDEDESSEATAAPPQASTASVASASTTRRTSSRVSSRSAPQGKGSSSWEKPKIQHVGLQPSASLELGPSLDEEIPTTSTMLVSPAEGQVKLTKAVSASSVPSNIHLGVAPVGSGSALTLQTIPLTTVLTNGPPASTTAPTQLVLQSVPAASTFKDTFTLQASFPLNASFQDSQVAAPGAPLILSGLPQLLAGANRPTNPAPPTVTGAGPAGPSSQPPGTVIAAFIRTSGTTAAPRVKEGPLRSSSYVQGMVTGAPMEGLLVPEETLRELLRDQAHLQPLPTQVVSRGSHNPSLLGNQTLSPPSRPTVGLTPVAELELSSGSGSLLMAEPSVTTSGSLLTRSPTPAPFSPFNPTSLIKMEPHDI
# Sequence of HSF1 (Q00613 whole entry): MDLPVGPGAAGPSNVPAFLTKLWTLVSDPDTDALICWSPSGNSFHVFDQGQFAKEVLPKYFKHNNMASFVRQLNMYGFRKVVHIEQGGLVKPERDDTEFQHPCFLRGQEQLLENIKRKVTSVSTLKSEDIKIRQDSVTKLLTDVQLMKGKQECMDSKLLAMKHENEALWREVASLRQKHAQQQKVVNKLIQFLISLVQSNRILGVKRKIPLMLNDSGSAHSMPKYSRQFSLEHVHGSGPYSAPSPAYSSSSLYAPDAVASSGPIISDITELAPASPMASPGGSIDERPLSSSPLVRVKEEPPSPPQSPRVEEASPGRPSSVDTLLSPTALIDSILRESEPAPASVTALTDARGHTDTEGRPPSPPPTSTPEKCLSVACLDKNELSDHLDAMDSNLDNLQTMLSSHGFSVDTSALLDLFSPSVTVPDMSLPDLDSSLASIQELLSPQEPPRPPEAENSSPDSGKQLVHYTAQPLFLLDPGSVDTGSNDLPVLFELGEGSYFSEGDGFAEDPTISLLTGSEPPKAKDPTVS
sequence,measurement,setting,value
CGCTCG,binding signal,FLI1,"1.17 fold enrichment (6-mer frequency, TF over GST control)"
same,binding signal,ELK1,"1.08 fold enrichment (6-mer frequency, TF over GST control)"
same,binding signal,GABPA,"1.11 fold enrichment (6-mer frequency, TF over GST control)"
same,binding signal,ERG,"1.05 fold enrichment (6-mer frequency, TF over GST control)"
same,binding signal,ELF1,"1.19 fold enrichment (6-mer frequency, TF over GST control)"
same,binding signal,EHF,"1.04 fold enrichment (6-mer frequency, TF over GST control)"
same,binding signal,SPI1,"1.08 fold enrichment (6-mer frequency, TF over GST control)"
same,binding signal,SPIB,"1.12 fold enrichment (6-mer frequency, TF over GST control)"
same,binding signal,ELK3,"1.11 fold enrichment (6-mer frequency, TF over GST control)"
same,binding signal,FEV,"1.08 fold enrichment (6-mer frequency, TF over GST control)"
same,binding signal,ETV5,"1.05 fold enrichment (6-mer frequency, TF over GST control)"
same,binding signal,HSF1,"1.16 fold enrichment (6-mer frequency, TF over GST control)"
same,binding signal,SPIC,"1.24 fold enrichment (6-mer frequency, TF over GST control)"
same,binding signal,ELF4,"1.17 fold enrichment (6-mer frequency, TF over GST control)"
same,binding signal,ELK4,"1.13 fold enrichment (6-mer frequency, TF over GST control)"
same,binding signal,ELF3,"1.35 fold enrichment (6-mer frequency, TF over GST control)"
same,binding signal,ETV1,"1.09 fold enrichment (6-mer frequency, TF over GST control)"
